tested on: HeLa; test: percent cells in G1/S phase; higher = more G1/S content; conditions: 10 µM; 20 h; hit class: G2/M-phase inhibitor
Protocol: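 HTS of 79,827 drug-like compounds at 10 uM. HeLa cells in 384-well plates were treated for 20 h, fixed, stained with Vybrant DyeCycle Green and scanned on an Acumen eX3 cytometer to give per-well cell cycle profiles. Only G2/M hits (>=67% G2/M) are listed.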

Structure (SMILES)	percent cells in G1/S phase [%]
COC(=O)Nc1nc2cc(C(=O)c3ccccc3)ccc2[nH]1 [Mebendazole]	22.1
COc1ccc(/C=C/c2ccc3cccc(O)c3n2)cc1C	22.4
O=c1[nH]c(/C=C/c2ccccc2F)nc2ccccc12	19.2
COc1cc(-c2onc3ccc(Cl)cc23)cc(OC)c1OC	15.6
CCN(CC)CCN1C(=O)C(=O)C(=C(O)c2ccccc2)C1c1ccccc1F (centres undefined)	20.9
O=C(CSc1nc2ccc([N+](=O)[O-])cc2s1)c1ccc(Cl)cc1	22.6
CC(=O)O[C@H]1C(=O)[C@@]2(C)[C@H]([C@H](OC(=O)c3ccccc3)[C@]3(O)C[C@H](OC(=O)[C@H](O)[C@@H](NC(=O)c4ccccc4)c4ccccc4)C(C)=C1C3(C)C)[C@]1(OC(C)=O)CO[C@@H]1C[C@@H]2O [Paclitaxel]	16.5
COC(=O)Nc1nc2cc(Sc3ccccc3)ccc2[nH]1 [Fenbendazole]	26.3
COc1cc(NS(=O)(=O)c2ccc(NC(C)=O)cc2)c(OC)cc1Cl	23.2
COC(=O)Nc1nc2ccc(SC(C)C)cc2[nH]1 [Methiazole]	19.6
O=C(O)c1ccccc1SC1CC(=O)N(c2ccc(Br)cc2)C1=O (centres undefined)	17.9
CC(=O)Nc1ccc(Nc2nc(-c3c(C)nc4ccccn34)cs2)cc1	14.3
O=c1[nH]c(/C=C/c2ccccc2)nc2ccccc12	24.1
COc1ccccc1NC1=CC(=O)CC(c2ccccc2)C1 (centres undefined)	21.6

Reference: the supplement of paper PMC4237247
